# Assay results: PubChem BioAssay (EPA / NIEHS)
# Records with an inconclusive call do not appear. Active and inactive are the calls of the source. Rule for the calls, unless noted: active = hit-call score of the fitted dose curve at least 0.9, where 1 is the maximum; inconclusive = response in the unintended direction; inactive = score below 0.9.
# Legend:
# [1] = Tanguay_ZF_120hpf_PE_legacy: (Legacy) Oregon State University Tanguay Lab 120 Hour Post-fertilization zebrafish Assay for Pericardial Edema (AID 2283640);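 for AC50: potency for increased incidence of pericardial edema versus DMSO baseline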
# Outline: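 Scoring was binary, by brightfield microscopy at 120 hpf, and skipped where mortality occurred. Wild-type embryos were kept under sealed, foil-covered static exposure at 28C in 0.64% (vol/vol) DMSO.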
# [2] = Tanguay_ZF_120hpf_BRAI_legacy: (Legacy) Oregon State University Tanguay Lab 120 Hour Post-fertilization zebrafish Assay for Brain Malformation (AID 2283641)
# Outline: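 Binary brightfield scoring of brain malformation at 120 hpf in Tropical 5D larvae held under static exposure at 28C (0.64% v/v DMSO), non-mortality endpoints skipped if dead. Positive control: 5uM trimethyltin chloride; fit versus DMSO.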
# [3] = Tanguay_ZF_120hpf_SOMI_legacy: (Legacy) Oregon State University Tanguay Lab 120 Hour Post-fertilization zebrafish Assay for Somite Malformation (AID 2283647)
# Outline: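 Binary somite-defect scoring at 120 hpf, omitted for embryos that died, in wild-type (Tropical 5D) zebrafish with chorion removed by pronase at 4 hpf; static exposure began 6 hpf, single embryos per well, 28C, 0.64% DMSO; fitted positive versus DMSO.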
# [4] = Tanguay_ZF_120hpf_CFIN_legacy: (Legacy) Oregon State University Tanguay Lab 120 Hour Post-fertilization zebrafish Assay for Caudal Fin Malformation (AID 2283649)
# Outline: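 Binary brightfield scoring of caudal fin defects at 120 hpf after static, light-shielded exposure at 28C from 6 hpf. Tropical 5D embryos, chorion removed with pronase at 4 hpf, final DMSO 0.64%.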
# [5] = Tanguay_ZF_120hpf_PIG_legacy: (Legacy) Oregon State University Tanguay Lab 120 Hour Post-fertilization zebrafish Assay for Pigmentation Malformation (AID 2283650)
# Outline: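 Brightfield scoring of pigmentation malformation at 120 hpf, recorded as binary present/absent per larva. Exposure: dechorionated 5D wild-type embryos, one per well, static from 6 hpf at 28C, final DMSO 0.64% (vol/vol). Dead embryos not scored.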
# [6] = Tanguay_ZF_120hpf_CIRC_legacy: (Legacy) Oregon State University Tanguay Lab 120 Hour Post-fertilization zebrafish Assay for Circulatory Malformation (AID 2283651)
# Outline: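 Embryos are dechorionated at 4 hpf, plated one per well at 6 hpf, then held under static exposure at 28C until 120 hpf. Malformations are recorded as binary calls; mortality excludes other endpoints.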
# [7] = Tanguay_ZF_120hpf_SWIM_legacy: (Legacy) Oregon State University Tanguay Lab 120 Hour Post-fertilization zebrafish Assay for Swim Bladder Malformation (AID 2283654);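 note: swim bladder malformation in each larva scored yes or no under brightfield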
# Outline: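 Tropical 5D embryos dechorionated at 4 hpf; 1 embryo/well from 6 hpf; static, sealed, dark exposure at 28C until 120 hpf; final DMSO 0.64%; 5uM trimethyltin chloride positive control; swim bladder defect recorded yes/no; dead embryos not scored.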
# [8] = Tanguay_ZF_120hpf_TR_legacy: (Legacy) Oregon State University Tanguay Lab 120 Hour Post-fertilization zebrafish Assay for Touch Response (AID 2283667)
# Outline: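 Binary touch-response call at 120 hpf, analysed as gain of signal versus DMSO baseline. Wild-type 5D larvae, static exposure at 28C, 0.64% DMSO final; 5uM trimethyltin chloride as positive control.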
# [9] = Tanguay_ZF_120hpf_PFIN_legacy: (Legacy) Oregon State University Tanguay Lab 120 Hour Post-fertilization zebrafish Assay for Pectoral Fin Malformation (AID 2283648);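 note: each larva judged yes or no for fin defect by brightfield with dead larvae skipped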
# Outline: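 Binary pectoral fin malformation call at 120 hpf by brightfield microscopy; 5D wild-type zebrafish, chorion removed at 4 hpf, one embryo per well from 6 hpf, static exposure at 28C; DMSO (0.64% final) as baseline.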
# [10] = read-out: solute carrier (SLC22A6), SLC22A6 (gene 9356); assay: LTEA_HepaRG_SLC22A6: Life Technologies and Expression Analysis (LTEA) Assay for solute carrier (SLC22A6) using HepaRG (AID 2283653; active = hit-call score of the fitted dose curve at least 0.9, where 1 is the maximum; inactive = score below 0.9); conditions: mRNA level, 48 h; actives raise or lower the signal
# Outline: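 SLC22A6 transcript was measured by TaqMan qRT-PCR, normalized to three housekeeping genes, after 48 h duplicate exposure of HepaRG cells (100 uM top, half-log steps, 0.5% DMSO); bidirectional fit against vehicle.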
# [11] = Tanguay_ZF_120hpf_TRUN_legacy: (Legacy) Oregon State University Tanguay Lab 120 Hour Post-fertilization zebrafish Assay for Truncated Body (AID 2283655)
# Outline: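 Binary presence/absence of truncated body is recorded at 120 hpf by brightfield, with non-mortality endpoints skipped after death. Exposure is static from 6 hpf in sealed dark plates at 28C, using dechorionated wild-type zebrafish, 0.64% DMSO.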
# [12] = Tanguay_ZF_120hpf_NC_legacy: (Legacy) Oregon State University Tanguay Lab 120 Hour Post-fertilization zebrafish Assay for Notochord and Tail Malformation (AID 2283656)
# Outline: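 Binary scoring of notochord distortion by brightfield microscopy; embryos dying were not scored. Wild-type Tropical 5D embryos, chorion removed, exposed singly and statically from 6 to 120 hpf, 28C, sealed, 0.64% DMSO.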
# [13] = read-out: solute carrier (SLC10A1), SLC10A1 (gene 6554); assay: LTEA_HepaRG_SLC10A1: Life Technologies and Expression Analysis (LTEA) Assay for solute carrier (SLC10A1) using HepaRG (AID 2283657; active = hit-call score of the fitted dose curve at least 0.9, where 1 is the maximum; inactive = score below 0.9); conditions: mRNA level, 48 h; actives raise or lower the signal
# Outline: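 HepaRG, 48 h exposure, 8-pt half-log curve from 100 uM in 0.5% DMSO, duplicates. Read-out: TaqMan qRT-PCR of SLC10A1 mRNA, normalized to three housekeeping genes. Gain/loss fit vs DMSO baseline.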
# [14] = read-out: matrix metalloproteinase-1 (MMP1), MMP1 (gene 4312); assay: LTEA_HepaRG_MMP1: Life Technologies and Expression Analysis (LTEA) Assay for matrix metalloproteinase-1 (MMP1) using HepaRG (AID 2283658; active = hit-call score of the fitted dose curve at least 0.9, where 1 is the maximum; inactive = score below 0.9); conditions: mRNA level, 48 h; actives raise or lower the signal
# Outline: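 qRT-PCR (TaqMan, Fluidigm arrays) of MMP1 transcript, normalized against three housekeeping genes and fitted in both directions relative to 0.5% DMSO vehicle. Human HepaRG cultures received duplicate 48 h exposures across 8 points, highest 100 uM with half-log steps.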
# [15] = read-out: Cytochrome P450 (CYP24A1_1), CYP24A1 (gene 1591); assay: LTEA_HepaRG_CYP24A1_1: Life Technologies and Expression Analysis (LTEA) Assay for Cytochrome P450 (CYP24A1_1) using HepaRG (AID 2283671; active = hit-call score of the fitted dose curve at least 0.9, where 1 is the maximum; inactive = score below 0.9); conditions: mRNA level, 48 h; actives raise or lower the signal
# Outline: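 Readout is CYP24A1 transcript level by qRT-PCR, normalized to three housekeeping genes, with gain or loss of signal fitted against 0.5% DMSO. Human HepaRG cells received compound for 48 h at up to 100 uM.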
# [16] = CCTE_Padilla_ZF_144hpf_TERATOSCORE: (Legacy) CCTE's 144 Hour Post-fertilization zebrafish Assay Teratoscore, Padilla Lab (AID 2283679; active = hit-call score of the fitted dose curve at least 0.9, where 1 is the maximum; inactive = score below 0.9;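 for AC50: zebrafish embryos with chorions exposed by immersion from 6-8 hpf to 5 dpf with daily renewal; teratogenicity score from eye scoring of death hatching and malformations at 144 hpf; higher score means more developmental defects relative to DMSO baseline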)
# Outline: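 Larvae scored by eye at 144 hpf for death, hatching and malformations after a day in clean Hanks'. Before that, daily-renewed exposure at 80 uM (0.4% DMSO, 26C) from roughly 6-8 hpf through 5 dpf, 4 embryos per chemical.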
# [17] = system: Thyroperoxidase (TPO), gene 54314; assay: CCTE_Simmons_AUR_rTPO: CCTE's Amplex UltraRed Assay for Thyroperoxidase (TPO) Inhibition, Simmons Lab (AID 2283662);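 note: potency for loss of signal meaning inhibition of peroxidase activity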
# Outline: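 Rat thyroid microsomal TPO + 25 uM AUR in 200 mM K phosphate; cpd 5 nM–87.5 uM [final], 8 conc, 0.5% DMSO; 300 uM H2O2 starts rxn; 37C dark 30 min; endpoint FI 544/590 nm; n=3.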
# [18] = CCTE_Simmons_CellTiterGLO_HEK293T: Viability Assessment in CCTE's Assays for Thyroperoxidase (TPO) Inhibition, Simmons Lab (AID 2283665)
# Outline: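 Cells were seeded overnight, then exposed to an eight-point series up to 87.5 uM final for 24 hours. CellTiter-Glo reagent was added and luminescence read after 20 min, giving ATP-based viability versus DMSO.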
# [19] = STM_H9_OrnithineISnorm_perc: Stemina devTOX quickPredict H9 human embryonic stem cell (hESC)-based Assay for Ornithine (ORN) Metabolite Biomarker, Normalized (AID 2283712; active = hit-call score of the fitted dose curve at least 0.9, where 1 is the maximum; inactive = score below 0.9;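 note: ornithine released into spent medium during last day measured by mass spectrometry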)
# Outline: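 Ornithine secreted by H9 hESCs after 72h compound treatment (daily media/compound renewal) was quantified in final-day media by UPLC-HRMS. Values are isotope-standard-normalized, expressed relative to 0.1% DMSO, fitted in positive direction.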
# [20] = read-out: kallikrein-3 (KLK3), KLK3 (gene 354); assay: LTEA_HepaRG_KLK3: Life Technologies and Expression Analysis (LTEA) Assay for kallikrein-3 (KLK3) using HepaRG (AID 2283652; active = hit-call score of the fitted dose curve at least 0.9, where 1 is the maximum; inactive = score below 0.9); conditions: mRNA level, 48 h; actives raise or lower the signal
# Outline: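 KLK3 transcript levels were measured by TaqMan qRT-PCR with normalisation to three housekeeping genes. HepaRG cultures received chemicals for 48 h at up to 100 uM (half-log, 8 points, 0.5% DMSO vehicle), fitted in both directions against DMSO.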
smiles,measurement,setting,value
O=[N+]([O-])C(CO)(CO)CO,outcome,[1],inactive
same,outcome,[2],inactive
same,outcome,[3],inactive
same,outcome,[4],inactive
same,outcome,[5],inactive
same,outcome,[6],inactive
same,outcome,[7],inactive
same,outcome,[8],inactive
COc1cc(C=O)ccc1O,AC50,[1],37.6 µM (active)
same,AC50,[2],44.7 µM (active)
same,outcome,[3],inactive
same,AC50,[9],42.8 µM (active)
same,outcome,[4],inactive
same,AC50,[5],45.9 µM (active)
same,outcome,[10],inactive
same,AC50,[11],50 µM (active)
same,outcome,[12],inactive
same,outcome,[13],inactive
same,outcome,[14],inactive
same,outcome,[15],inactive
same,AC50,[16],11.8 µM (active)
CCCCCCC(=O)OCC,outcome,[1],inactive
same,outcome,[2],inactive
same,outcome,[3],inactive
same,outcome,[9],inactive
same,outcome,[5],inactive
same,outcome,[6],inactive
same,outcome,[7],inactive
Cc1oc(-c2ccccc2)nc1CCOc1cccc2c1ccn2CCC(=O)O,outcome,[1],inactive
same,outcome,[2],inactive
same,outcome,[3],inactive
same,outcome,[9],inactive
same,outcome,[5],inactive
same,outcome,[6],inactive
same,outcome,[7],inactive
same,outcome,[12],inactive
same,AC50,[17],28.8 µM (active)
same,outcome,[18],inactive
same,AC50,[16],16.1 µM (active)
same,outcome,[19],inactive
CCOC(=O)C(C)(C)Oc1ccc(Cl)cc1,outcome,[1],inactive
same,outcome,[2],inactive
same,outcome,[3],inactive
same,AC50,[4],69.7 µM (active)
same,outcome,[5],inactive
same,outcome,[6],inactive
same,outcome,[7],inactive
same,outcome,[12],inactive
same,AC50,[16],2.86 µM (active)
CCCc1cc(=O)[nH]c(=S)[nH]1,outcome,[1],inactive
same,outcome,[2],inactive
same,outcome,[3],inactive
same,outcome,[9],inactive
same,outcome,[4],inactive
same,outcome,[5],inactive
same,outcome,[7],inactive
same,outcome,[12],inactive
same,AC50,[17],0.285 µM (active)
same,outcome,[18],inactive
same,outcome,[19],inactive
C1CCC(SSC2CCCCC2)CC1,outcome,[1],inactive
same,outcome,[2],inactive
same,outcome,[3],inactive
same,outcome,[9],inactive
same,outcome,[4],inactive
same,outcome,[20],inactive
same,outcome,[10],inactive
same,outcome,[13],inactive
same,outcome,[14],inactive
same,outcome,[15],inactive
same,outcome,[16],inactive
CCCCCCOCCO,outcome,[1],inactive
same,outcome,[2],inactive
same,outcome,[3],inactive
same,outcome,[9],inactive
same,outcome,[6],inactive
same,outcome,[7],inactive
Cc1nc(-c2ccc3c(c2)CCN(CCC2CCC(NC(=O)/C=C/c4ccc(F)cc4)CC2)CC3)no1 (configuration not stated),outcome,[1],inactive
same,outcome,[2],inactive
same,outcome,[3],inactive
same,outcome,[9],inactive
same,outcome,[4],inactive
same,outcome,[5],inactive
same,outcome,[6],inactive
same,outcome,[7],inactive
same,outcome,[8],inactive
same,outcome,[19],inactive
COC(=O)c1ccc(O)cc1,outcome,[1],inactive
same,outcome,[2],inactive
same,outcome,[3],inactive
same,outcome,[9],inactive
same,outcome,[4],inactive
same,outcome,[5],inactive
same,outcome,[6],inactive
same,outcome,[7],inactive
same,outcome,[8],inactive
same,outcome,[16],inactive
same,AC50,[19],0.091 µM (active)
CCCCCCCCCCO,outcome,[1],inactive
same,outcome,[2],inactive
same,outcome,[3],inactive
same,outcome,[9],inactive
same,outcome,[4],inactive
same,outcome,[5],inactive
same,outcome,[6],inactive
same,outcome,[11],inactive
same,outcome,[8],inactive
same,outcome,[16],inactive
C[Si]1(C)O[Si](C)(C)O[Si](C)(C)O[Si](C)(C)O1,outcome,[1],inactive
same,outcome,[2],inactive
same,outcome,[3],inactive
same,outcome,[9],inactive
same,outcome,[4],inactive
same,outcome,[5],inactive
same,outcome,[7],inactive
same,outcome,[12],inactive
Cc1cccc([N+](=O)[O-])c1C,outcome,[1],inactive
same,outcome,[2],inactive
same,outcome,[3],inactive
same,outcome,[9],inactive
same,outcome,[4],inactive
same,outcome,[5],inactive
same,outcome,[6],inactive
same,outcome,[8],inactive
O=c1[nH]cc(F)c(=O)[nH]1,outcome,[1],inactive
same,outcome,[2],inactive
same,outcome,[3],inactive
same,outcome,[9],inactive
same,outcome,[4],inactive
same,outcome,[5],inactive
same,outcome,[7],inactive
same,outcome,[11],inactive
same,outcome,[12],inactive
same,outcome,[8],inactive
same,AC50,[19],4.61 µM (active)
NCCO,outcome,[1],inactive
same,outcome,[2],inactive
same,outcome,[3],inactive
same,outcome,[9],inactive
same,outcome,[4],inactive
same,outcome,[5],inactive
same,outcome,[6],inactive
same,outcome,[11],inactive
Cc1ccc(Cl)cc1,outcome,[20],inactive
same,outcome,[10],inactive
same,outcome,[13],inactive
same,outcome,[14],inactive
same,outcome,[15],inactive
Oc1ccc2ccccc2c1N=Nc1ccccc1,outcome,[10],inactive
same,AC50,[13],4.88 µM (active)
same,outcome,[14],inactive
same,outcome,[15],inactive
